G9a inh: G9a (human) methyltransferase inhibition. G9a H3K9 monomethylation, AlphaScreen, 2 h. Potency, µM (titrated, usually from 102 µM), actives largely listed as inhibitors. 350,000 tested, 8.8% active. AID 504332; further: nearly all actives have a fitted effect of over 75% in size
Target sequence (Q96KQ7 913-1193 limits assumed): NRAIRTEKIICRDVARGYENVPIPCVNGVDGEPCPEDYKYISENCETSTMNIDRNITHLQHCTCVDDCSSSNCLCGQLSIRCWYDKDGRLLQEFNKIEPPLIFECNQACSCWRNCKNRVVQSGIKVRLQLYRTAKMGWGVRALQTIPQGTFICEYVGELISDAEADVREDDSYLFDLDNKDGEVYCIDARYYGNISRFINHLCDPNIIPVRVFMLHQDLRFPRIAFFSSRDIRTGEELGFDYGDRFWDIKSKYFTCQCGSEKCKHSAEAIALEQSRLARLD
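Methyltransferase reactions run at room temperature for 2 h (20 nM enzyme, 500 nM biotin-H3K9 peptide, 20 uM SAM) after a 15 min compound preincubation; product detected by AlphaScreen beads and anti-H3K9me1 antibody.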
Six1-Eya2 inh: blocks human Six1 binding to Eya2; 360,000 tested, 0.56% active; Q15475+O00167; AlphaScreen GST-Six1/His-Eya2 binding, biochemical; stronger effect = lower value; activity change, % (concentration not given with the values); in the data active means activity change below about -65%; inconclusive means mostly about -30% to -63%
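AlphaScreen luminescence read after one hour at 37 °C in darkness. Pin-transferred compounds met GST-Six1 and His-Eya2 protein (5X stock 250 nM/500 nM) plus glutathione donor and Ni-chelate acceptor beads (5X, 50 ug/mL).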
JMJD2A Tudor inh: JMJD2A Tudor domain (human) inhibition | Potency, µM (top dose mostly 114 µM), usual class: inhibitors | AID 504339 | AlphaScreen JMJD2A-Tudor / H3K4me3 peptide binding | 390,000 tested, 4.4% active; further: nearly all actives have a fitted effect of over 50% in size
CtBP-E1A inh: inhibitors of CtBP/E1A interaction; AID 651724; activity change, % (concentration not given with the values); 340,000 tested, 0.49% active; AlphaScreen GST-E1A/His-CtBP binding, 1536-well; stronger effect = lower value; in the data active means activity change below about -65%; inconclusive means mostly about -30% to -63%
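In 5 uL wells, 23 nL compound meets equimolar GST-E1A and His-CtBP (5X stock 125 nM each) for 2 h, 37 °C. Beads (5X, 50 ug/mL) then 1 h, 37 °C, dark.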
HP1b chromo inh: inhibitors of HP1-beta chromodomain binding to methylated histone tails | P83916 | AlphaScreen HP1-beta / biotin-H3K9me3 peptide binding | Potency, µM (highest dose often 114 µM), hits mostly inhibitors | 390,000 tested, 0.56% active | AID 540317; further: nearly all actives have a fitted effect of over 70% in size
Target sequence (P83916 whole entry, looked up): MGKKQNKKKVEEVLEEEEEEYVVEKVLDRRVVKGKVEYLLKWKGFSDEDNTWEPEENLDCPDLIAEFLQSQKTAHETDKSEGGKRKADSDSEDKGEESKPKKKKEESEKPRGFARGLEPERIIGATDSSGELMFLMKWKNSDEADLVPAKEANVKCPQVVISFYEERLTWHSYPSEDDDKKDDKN
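Compound inhibition of the preformed complex between 50 nM HP1-beta and 50 nM biotinylated H3K9me3 peptide was read by AlphaScreen. Buffer was PBS pH 7.4 with 0.01% Tween-20. Incubations ran 30 min at room temperature, with 10 ug/mL donor/acceptor beads.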
BAZ2B inh: BAZ2B (human) inhibition | Q9UIF8 | AlphaScreen BAZ2B-H3K14Ac peptide displacement | Potency, µM (series often up to 114 µM), most hits filed as inhibitors | 360,000 tested, 4.4% active | AID 504333; further: nearly all actives have a fitted effect of over 60% in size
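AlphaScreen displacement of biotin-H3(5-23)K14Ac peptide (50 nM final) from BAZ2B (50 nM final) in PBS pH 7.4, 0.01% Tween-20; complex preformed 30 min RT, then compounds (top 110 uM) 30 min RT, beads 20 min dark.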
A number is an active result; [ ] = remark or other dose. Rows were chosen to be rich in hits. Some 10% of all compounds tested hit in one or more screens of this group. Unless noted, the call rests on the fitted dose curve; in most records, active means well fitted inhibition curve with a large enough effect; inconclusive means small, poorly fitted or top-dose-only effect; inactive means no such curve, though single readings can be large or run the other way.

`Fc1ccc(OCCCCN2CCOCC2)cc1` gave G9a inh inactive, Six1-Eya2 inh inactive, JMJD2A Tudor inh inactive, CtBP-E1A inh inactive, HP1b chromo inh inactive and BAZ2B inh inactive.
`O=C(NCCN1CCCCCC1)C1CCC(CNS(=O)(=O)c2cccc3cccnc23)CC1` (configuration not stated) gave G9a inh 44.7µM, Six1-Eya2 inh inactive, JMJD2A Tudor inh inconclusive, CtBP-E1A inh inactive, HP1b chromo inh inactive and BAZ2B inh inactive.
`COc1ccccc1C1CC(=O)Oc2cc3c(cc21)OCO3` (configuration not stated) gave G9a inh 35µM.
O=C(O)c1cc(S(=O)(=O)NC(Cc2c[nH]c3ccccc23)C(=O)O)ccc1Cl (configuration not stated) was read as G9a inh 45µM, Six1-Eya2 inh inactive, JMJD2A Tudor inh inactive, HP1b chromo inh inactive and BAZ2B inh inactive.
Screening CC(C(=O)NC1CCCc2ccccc21)N1C(=O)C2CCCCC2C1=O (configuration not stated) returned G9a inh inactive[12.7 µM], Six1-Eya2 inh inactive, JMJD2A Tudor inh inactive, CtBP-E1A inh inactive, HP1b chromo inh inactive and BAZ2B inh inactive.
`Cc1ccc(NC(=O)c2nc(-c3ccncc3)no2)c(Cl)c1` gave G9a inh inactive, JMJD2A Tudor inh inactive, HP1b chromo inh inactive and BAZ2B inh inactive.
Cc1ccc(C(=O)CCC(=O)OCC(=O)Nc2nnc(-c3ccccc3)o2)cc1 was read as G9a inh inactive, Six1-Eya2 inh inactive, JMJD2A Tudor inh inactive, CtBP-E1A inh inactive, HP1b chromo inh inactive and BAZ2B inh inconclusive.
For COc1ccc(C)cc1NC(=O)N1CCN(S(=O)(=O)c2ccc3c(ccn3C)c2)CC1 the results were G9a inh inactive, JMJD2A Tudor inh inactive, HP1b chromo inh inactive and BAZ2B inh inactive.
COC(=O)c1sc(N2C(=O)c3oc4ccccc4c(=O)c3C2c2cccs2)nc1C (configuration not stated) was read as G9a inh 14µM, Six1-Eya2 inh inactive, JMJD2A Tudor inh inactive, CtBP-E1A inh inactive, HP1b chromo inh inactive and BAZ2B inh inactive.
For Cc1ccc(NC(=S)NNC(=O)CCn2cc(C)cn2)cc1 the results were G9a inh 50µM, Six1-Eya2 inh inactive, JMJD2A Tudor inh inactive, CtBP-E1A inh inactive, HP1b chromo inh inactive and BAZ2B inh inactive.
Screening O=C(COc1ccccc1O)NNc1ccccc1 returned G9a inh 16µM, Six1-Eya2 inh inactive, JMJD2A Tudor inh inactive, CtBP-E1A inh inactive, HP1b chromo inh inactive and BAZ2B inh inactive.
O=C(O)c1ccccc1NC(c1ccccc1)c1ccc2cccnc2c1O (configuration not stated) was read as Six1-Eya2 inh -84, JMJD2A Tudor inh 28µM, CtBP-E1A inh inactive and HP1b chromo inh 25µM.
For CN=C(N)NCCCC(N)C(=O)O (configuration not stated) the results were G9a inh inactive[12.7 µM].
Screening COc1ccc(-c2nsc(NC(=O)c3oc4ccccc4c3C)n2)cc1 returned G9a inh inactive, JMJD2A Tudor inh inactive, HP1b chromo inh inactive and BAZ2B inh inactive.
`c1cc(CNc2ccc3c(c2)OCO3)ccn1` gave G9a inh 35.5µM, Six1-Eya2 inh inactive, JMJD2A Tudor inh inconclusive, CtBP-E1A inh inactive, HP1b chromo inh inactive and BAZ2B inh inconclusive.
For Cc1nn(Cc2ccc(C(=O)Nc3ccccc3F)cc2)c(C)c1Cl the results were G9a inh 45µM, Six1-Eya2 inh inactive, JMJD2A Tudor inh inactive, CtBP-E1A inh inactive, HP1b chromo inh inactive and BAZ2B inh inactive.

High-throughput results deposited in PubChem by National Center for Advancing Translational Sciences (NCATS).
